Not all results are given here.
aSyn 5UTR act = Activators via SNCA 5'UTR binding, MLPCN. alpha-synuclein 5'UTR reporter, activators screen. activity score, % (tested at 7.5 µM), hits read low. 300,000 compounds, 7.1% hits; in the data active = activity score below about -60%
Numbers without * were called inactive.

SMILES | aSyn 5UTR act
COC(=O)CCc1sc(Nc2ccccc2)nc1-c1ccc(OC)cc1 | -62*
COc1ccc(-c2cc3c(=O)n(CC(=O)NCCCN4CCC(Cc5ccccc5)CC4)ncn3n2)cc1 | 96
COc1cc2c(cc1NC(=O)c1cccnc1)oc1ccccc12 | -155*
c1ccc(-c2nc3c([nH]2)CCc2nonc2-3)cc1 | -66*
O=C(O)c1ccc(/C=N\Nc2ccccn2)cc1 | -79*
O=c1[nH]cnc2scc(-c3ccc(-c4ccccc4)cc3)c12 | -88*
O=C(Nc1cccnc1)c1cc2c(s1)-c1ccccc1OC2 | -126*
O=C(O)Cc1sc(Nc2ccc(Cl)cc2)nc1-c1cccs1 | -188*
C(=N\Nc1nc2ccccc2[nH]1)/c1ccccn1 | 112
Oc1ccccc1N1CCN(c2ccc3ccccc3n2)CC1 | -138*
CCOc1ccc(NC(=S)NC(=O)c2c(Br)cnn2C)c([N+](=O)[O-])c1 | -115*
COc1cccc(Nc2ncnc3sc(C)cc23)c1 | -126*
O=c1oc2ccccc2cc1-c1nc(-c2ccccc2)no1 | -131*
Cc1ccc(CNC(=O)Nc2ccc(Cl)cc2)cc1 | -99*
Clc1ccc(-c2nnc(-c3ccccc3)c(N3CCSCC3)n2)cc1 | -62*
Cc1cc(N2CCOCC2)nc2ccc(NC(=S)NC(C)C)cc12 | -93*
COc1ccc(COc2cccnc2N)cc1 | -91*
O=C(O)c1cc(O)c2c(c1)C(=O)c1cc(O)cc(O)c1C2=O | -81*
COc1ccc(NC(=O)c2noc3c2CCCCC3)cc1 | -100*
O=C(NCCC1=CCCCC1)C(=O)c1c[nH]c2ccccc12 | -81*
COc1ccc(C(=O)n2c(N)nc3ccccc32)cc1OC | -177*
O=C(COC(=O)CNC(=O)c1cccs1)Nc1ccccc1C(F)(F)F | -95*
COc1cc(OC)cc(C(=O)Nc2ccc3c(c2)OCCO3)c1 | -123*
Cc1cc(C(=O)COC(=O)c2ccccc2O)c(C)n1Cc1cccs1 | 93
CCOC(=O)Cc1c(C)nc2c(-c3ccccc3)cnn2c1C | -70*
SMILES | aSyn 5UTR act
COc1ccccc1/C=N\N=C(\N)c1ccccn1 | -175*
Cc1cccc(NC(=O)c2ccc(C(=O)c3ccccc3)o2)c1 | -156*
CC(C)(C)C(=O)Cn1ncc(N2CCCC2)c(Br)c1=O | -72*
COc1ccc(NC(=S)Nc2ccccn2)cc1 | -168*
COc1ccc(C(C#N)N2N=C(c3ccccc3)CC2c2ccccc2)cc1OC (stereo not given) | -182*
COC(=O)c1ccc(Nc2nc3ccc(C)cc3n3cnnc23)cc1 | -98*
COc1cc(/C=N/n2cnnc2)ccc1OCc1ccccc1 | -72*
CCOC(=O)Nc1sc2c(c1C#N)CCCC2 | -123*
O=C(Nc1ccc(CN2CCOCC2)cc1)c1ccco1 | -69*
CN1CCN(C(=O)c2ccc(-c3cccs3)s2)CC1 | -98*
COc1ccccc1NC(=O)C(=O)c1cn(CC(=O)N2CCOCC2)c2ccccc12 | -119*
O=C(Nc1cccc(F)c1)Nc1ccc2c(c1)OCO2 | -99*
COc1ccc(Cl)cc1NC(=O)c1cnc2n(c1=O)CCS2 | -78*
O=C(OCc1ccccc1)c1cccc(-c2nnn(Cc3ccccc3)n2)c1 | -91*
O=[N+]([O-])c1cc(S(=O)(=O)NCCN2CCOCC2)ccc1Sc1nnnn1-c1ccccc1 | -96*
CC(=O)n1nc(-c2ccco2)nc1SCc1ccccc1 | -89*
COc1ccc(NC(=O)Nc2cccs2)cc1OC | -82*
Cc1ccc(OCc2cc(C(=O)N(C)CC3CCOCC3)no2)cc1C | -104*
CC(C)CCNC(=O)c1cc2c(=O)n3ccccc3nc2s1 | -146*
Cc1ccc(CC(=O)Nc2ncc([N+](=O)[O-])s2)cc1 | -136*
Cc1sc(NC(=S)NC(=O)c2ccco2)c(C(N)=O)c1C | -92*
O=C(c1ccco1)N1N=C(c2ccc3nccnc3c2)CC1c1ccccc1 (stereo not given) | -67*
COc1ccc(/C=C/c2noc(-c3ccccc3O)n2)cc1 | -93*
O=C(N/N=C/c1cccnc1)c1cc(Br)ccc1O | -125*
Cc1ccc(N=C2N=C(N)c3ccccc32)cc1C | -78*
SMILES | aSyn 5UTR act
Cc1cc(C)nc(SCC(=O)OCC(=O)Nc2nc3ccccc3s2)n1 | -70*
COc1ccc2c(c1)OC/C(=C/c1cccs1)C2=O | -151*
Cc1cccc(NC(=O)Nc2ccc(F)cc2)n1 | -91*
COc1ccc(NC(=O)c2cccs2)c([N+](=O)[O-])c1 | -161*
CC(=O)Oc1ccc(Oc2ccc(-c3noc(C)n3)cc2)cc1 | -77*
Cc1cc(C)n(CCc2nc(-c3ccc(-c4ccccc4)cc3)cs2)n1 | -71*

Source: PubChem BioAssay
